Shown is part of a subset that was picked to be rich in hits.
HT1080NT lethal = qHTS for induction of synthetic lethality in tumor cells producing 2HG: qHTS for the HT-1080-NT fibrosarcoma cell line | Potency, µM (top dose mostly 46.1 µM), actives largely listed as cytotoxic | AID 686970, 2013 | HT-1080-NT fibrosarcoma viability, CellTiter-Glo ATP luminescence, 48 h | hit rate 1.6% among 360,000;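 also: NT is the 2HG producing partner of a matched IDH1 knockdown line; nearly all actives have a fitted effect of over 55% in size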
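A 48-hour cytotoxicity screen used HT-1080-NT cells plated 2 hours before compound delivery. ATP-based CellTiter-Glo luminescence measured viability, normalized to DMSO and no-cell controls.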
IL1B secr inh = qHTS for Inhibitors of Inflammasome Signaling: IL-1-beta AlphaLISA Primary Screen | hit rate 4.7% among 360,000 | THP-1 LPS/ATP IL-1B secretion, AlphaLISA, 16 h; stronger effect = lower value | activity change, % at 57.5 µM | AID 743279, 2014; in the data active = activity change below about -50%; inconclusive = mostly about -30% to -49%
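Secreted IL-1B measured by AlphaLISA bead assay after 16 h compound exposure of THP-1 cells; compounds (final up to 57.5 uM) added 1 h before LPS (250 ng/mL) and ATP (1.25 mM) stimulation; lower signal means less secretion.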
ALOX12 inh = Primary qHTS assay for inhibitors of human arachidonate 12S-lipoxygenase (ALOX12): Round 2. Polyunsaturated fatty acid lipoxygenase ALOX12 (Homo sapiens), P18054. purified 12hLO, xylenol orange hydroperoxide absorbance. Potency, µM (top dose mostly 108 µM), actives largely listed as inhibitors. hit rate 1.1% among 580,000
Target sequence (P18054 whole entry, looked up): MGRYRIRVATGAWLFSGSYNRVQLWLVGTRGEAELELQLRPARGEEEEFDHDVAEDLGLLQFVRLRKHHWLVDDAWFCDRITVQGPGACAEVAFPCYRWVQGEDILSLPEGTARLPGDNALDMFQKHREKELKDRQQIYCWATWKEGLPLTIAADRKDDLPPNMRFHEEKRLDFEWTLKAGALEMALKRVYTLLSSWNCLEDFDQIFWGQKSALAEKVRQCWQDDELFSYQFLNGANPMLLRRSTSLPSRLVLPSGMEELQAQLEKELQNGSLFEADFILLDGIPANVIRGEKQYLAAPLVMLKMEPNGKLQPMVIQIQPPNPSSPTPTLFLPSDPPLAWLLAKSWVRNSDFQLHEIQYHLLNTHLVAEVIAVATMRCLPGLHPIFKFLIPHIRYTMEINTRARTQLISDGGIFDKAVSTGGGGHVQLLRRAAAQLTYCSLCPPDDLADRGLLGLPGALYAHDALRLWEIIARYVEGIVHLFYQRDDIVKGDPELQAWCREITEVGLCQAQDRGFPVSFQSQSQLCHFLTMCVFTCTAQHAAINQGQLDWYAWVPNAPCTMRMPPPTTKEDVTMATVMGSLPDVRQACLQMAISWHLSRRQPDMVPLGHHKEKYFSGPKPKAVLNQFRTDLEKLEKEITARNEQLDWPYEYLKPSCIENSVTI
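Purified human 12hLO at 150 nM in 25 mM Hepes, 0.01% Triton X-100, pH 7.0, preincubated 15 min at room temperature with compound. Reaction started with 40 uM arachidonic acid, 30 min at room temperature. Hydroperoxide measured by Fe-xylenol orange, 573/405 nm absorbance ratio.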
HT1080 IDH1KD tx = qHTS for induction of synthetic lethality in tumor cells producing 2HG: qHTS for the HT-1080-IDH1KD cell line. HT-1080 IDH1 knockdown viability, ATP luminescence, 48 h. Potency, µM (top dose mostly 46.1 µM), most hits filed as cytotoxic. hit rate 2% among 360,000. AID 686971, 2013
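Luminescent ATP read-out (CellTiter-Glo, 10 min at room temperature) after 48 h compound exposure at 37 °C gave viability of IDH1-knockdown HT-1080 cells. Activity was normalised to DMSO and cell-free wells, then fitted as concentration-response curves.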
TDP1 cell CPT = qHTS for Inhibitors of human tyrosyl-DNA phosphodiesterase 1 (TDP1): qHTS in cells in presence of CPT. chicken DT40 Tdp1-/-;hTDP1 cells + 20 nM CPT, ATP luminescence, 48 h. Potency, µM (top dose mostly 46.2 µM), most hits filed as inhibitors. hit rate 12% among 420,000. AID 686979, 2013; also: nearly all actives have a fitted effect of over 55% in size
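Chicken DT40 Tdp1-/- cells complemented with human TDP1, 400 cells/well, exposed to compounds plus 20 nM camptothecin for at least 48 h at 37 C; viability read as ATP content by CellTiter-Glo luminescence.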
DT40 TDP1 no CPT = qHTS for Inhibitors of human tyrosyl-DNA phosphodiesterase 1 (TDP1): qHTS in cells in absence of CPT; AID 686978, 2013; hit rate 15% among 420,000; DT40 Tdp1-/- hTDP1 cells, no CPT, ATP luminescence, 48 h; Potency, µM (top dose mostly 46.2 µM), actives largely listed as inhibitors; also: nearly all actives have a fitted effect of over 55% in size
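Luminescent ATP content (CellTiter-Glo) served as the growth readout. Knockout chicken DT40 cells expressing human TDP1 were exposed to compounds without camptothecin for a minimum 48 hr at 37 °C.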
Hits are given with their value; i = inactive; ? = inconclusive; nt = not tested or not shown; [ ] = another dose, or the depositor's remark. Unless noted, calls follow the shape of the dose curve; as a rule, active = well fitted curve in the direction sought with a large enough effect; inconclusive = small, poorly fitted or top-dose-only effect, or another doubt; inactive = no such curve, though single readings can be large; an effect the other way counts as inactive or inconclusive.

SMILES	HT1080NT lethal	IL1B secr inh	ALOX12 inh	HT1080 IDH1KD tx	TDP1 cell CPT	DT40 TDP1 no CPT
CCN(CC)c1cc(C)c(/C=C/c2ccnc3ccccc23)cc1C	nt	nt	nt	nt	10µM	13µM
COc1cccc(N2C(=O)N(CC(=O)NCc3cccc(OC)c3OC)c3ccccc3S2(=O)=O)c1	nt	nt	i	nt	i	i
O=C(CCN1C(=O)/C(=C\c2ccccc2F)SC1=S)N1CCOCC1	i	i	?	i	?	0.73µM
Cc1ccc(Nc2ncnc(N)c2[N+](=O)[O-])cc1Cl	nt	nt	i	nt	nt	nt
O=C(c1ccc2cc[nH]c2c1)N1CCC2(CC1)CC(Cc1cccc(F)c1)CCO2 (configuration not stated)	nt	nt	i	nt	nt	nt
O=C1c2ccccc2NC(c2cccc([N+](=O)[O-])c2)N1O (configuration not stated)	?	i	?	i	21µM	?
O=C(N/N=C/c1cccs1)c1ccc2c(c1)OCO2	i	i	i	i	i	i
Cc1ccccc1Oc1ccc2c(c1)[C@@H]1C[C@H](N(C)C(=O)c3ccco3)[C@H]([C@H](C)O)C(=O)N1CC2	i	i	?	i	?	18µM
COc1cc(CN(C(=O)c2ccccc2[N+](=O)[O-])c2ccccn2)cc(OC)c1OC	nt	nt	i	nt	?	15µM
Nc1nc(N)c2c(OCc3ccc(C(F)(F)F)cc3)cccc2n1	nt	nt	nt	nt	5.01µM	3.16µM
COc1ccc(CN(C)C[C@H]2OCCCC[C@@H](C)Oc3ccc(NC(=O)c4ccccc4)cc3C(=O)N([C@H](C)CO)C[C@@H]2C)cc1	i	i	i	i	?	?
COc1cc(NC(=S)NC(=O)c2c(OC)cccc2OC)ccc1NC(=O)c1cccs1	i	i	?	i	10µM	9.2µM
COc1cccc(-c2ccc(-c3noc(-c4ccccc4OC)n3)c(OC)n2)c1	nt	nt	i	nt	nt	nt
CCOc1ccccc1OCCCC(=O)NC1CCCc2ccccc21 (configuration not stated)	i	i	i	i	?	?
CCOC(=O)C1=C[C@@H](C(C)(C)C)N(S(=O)(=O)c2ccc(C)cc2)[C@H]1c1ccc(OC)cc1	i	i	i	i	?	20.6µM
Cc1ccc(-c2cc3onc(-c4ccccc4)c3c(=O)n2C)cc1	i	i	i	i	?	?
CN(Cc1ccccc1)C(=O)c1[nH]cnc1C(=O)NCc1ccc(CNC(=O)OC(C)(C)C)cc1	i	i	i	i	?	13µM
Cn1c(CCCOc2ccc(Cl)cc2Cl)nnc1SCC(=O)Nc1cccc(F)c1	?	i	i	i	?	?
CCSc1nnc2c(n1)[nH]c1c(C)cccc12	?	i	i	?	13µM	12.6µM
COc1ccc(C)cc1NC(C)C(=O)N(C)Cc1cccc(F)c1 (configuration not stated)	nt	nt	i	nt	nt	nt
O=Cc1cccn1-c1cccc(Br)c1	nt	nt	i	nt	nt	nt
CCn1c(CSc2nc3ccccc3s2)nc2ccccc21	i	i	i	i	?	16.4µM
O=S(=O)(c1ccccc1)N1CCN(Cc2coc(-c3cccs3)n2)CC1	nt	nt	i	nt	nt	nt
CCC(C)NC(=O)c1ccc(CNC(=O)NC(C)C)cc1 (configuration not stated)	nt	nt	i	nt	nt	nt
CCN(C)C(=O)C1=COC2=NC(=O)N(Cc3ccccc3)CCN12	nt	nt	i	nt	nt	nt
SMILES	HT1080NT lethal	IL1B secr inh	ALOX12 inh	HT1080 IDH1KD tx	TDP1 cell CPT	DT40 TDP1 no CPT
CCCCNC(=O)CCCn1c(=O)c2ccccc2n(Cc2cccc(Cl)c2)c1=O	nt	nt	i	nt	23µM	23µM
O=C(CNC(c1ccccc1)c1ccccc1)Nc1c(F)cccc1F	i	i	i	i	?	16.4µM
O=C(O)Cc1sc(N/N=C\c2ccccc2)nc1-c1ccccc1	i	i	45µM	i	i	23µM
CNc1ncnc2c1ncn2[C@H]1CN(Cc2cccc3ccccc23)C[C@@H](CO)O1	i	i	i	i	23µM	?
CN1CCc2c(sc3nc(SCC(N)=O)n(-c4ccc(Cl)cc4)c(=O)c23)C1	i	i	?	i	?	23µM
COc1ccc(C(CNc2ccc(S(=O)(=O)N3CCCC3)cc2[N+](=O)[O-])N2CCCC2)cc1 (configuration not stated)	?	i	i	?	?	?
COc1ccccc1CC(=O)N1CCc2c(nc3cc[nH]n3c2=O)C1	nt	nt	i	nt	nt	nt
CCOC(=O)c1c(NC(=O)COC(=O)Cn2cnc3c2c(=O)n(C)c(=O)n3C)sc(C)c1CC	i	i	i	i	6.51µM	i
COC(=O)[C@]1(CC(C)C)N[C@H](c2cc(C(C)C)no2)[C@@H]2C(=O)N(C)C(=O)[C@@H]21	nt	nt	i	nt	nt	nt
Oc1ccc(/C=C/c2ccnc3ccccc23)cc1	?	-62	?	?	18µM	12µM
C[C@@H](C(=O)NCc1ccccn1)[C@H]1C[C@]1(C)[C@H](NC(=O)OCc1ccccc1)c1ccccc1	i	i	i	i	23µM	16µM
O=C(CN1C(=O)C(=O)N(Cc2ccco2)C1=O)c1c[nH]c2ccccc12	?	i	i	i	i	i
Cc1ccc(S(=O)(=O)Nc2c(C)cc([N+](=O)[O-])cc2C)cc1	i	i	i	i	i	?
C=CCNC(=O)/C(C#N)=C\c1cc(Cl)c(O)c(OCC)c1	i	i	i	i	i	i
Cc1oc2cc(O)ccc2c(=O)c1Oc1ccccc1	i	i	i	i	6.5µM	5.8µM
O=C(O)CC/C(=C/c1cccc(NC(=O)c2ccccc2Cl)c1)c1nc2ccccc2s1	?	i	?	i	i	?
Oc1c(Br)cc(Br)cc1C=Nc1cccnc1	i	i	?	i	?	21µM
Cc1ccc(CNC(=O)CCc2ncc(-c3ccc(Cl)cc3Cl)o2)cc1	nt	nt	i	nt	nt	nt
C=CCOc1ccccc1CN1CCC(Cc2ccccc2)CC1	i	-86.1	?	?	?	?
Cc1cccc(CSc2nc3c(sc4ccccc43)c(=O)n2CCC(=O)NC(C)C)c1	nt	nt	i	nt	4.61µM	11.6µM
CCN1CCCC12Cc1ccccc1CN(C(=O)c1c(C)noc1C)C2 (configuration not stated)	nt	nt	i[6.33 µM]	nt	nt	nt
